Assay results from PubChem BioAssay AID1159580 (chemical genetic matrix, 2015).
Values joined by “and” are separate entries in the source; they are usually repeats but may differ in a detail not shown here. Identical values can stand only once. Hit rate of the full screen: of about 5,500 compounds, about 2,000 (36%) were called active. Another 18% or so got no clear call; they are omitted. No stated cut-off is given here; in the data, active means normalized growth mostly below about 0.91 (no sharp cut-off); inconclusive means no clear call, values can overlap the other calls; inactive means mostly above about 0.92. This is one part of the list.

Assay: chemical genetic growth profiling, strain panel (AID 1159580);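 further: tested at 20 µM; growth read once vehicle control cultures reached saturation at 30 °C; 1 = growth at the plate median or of vehicle wells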
Conditions: S. cerevisiae deletion strains, growth OD

Measured: normalized growth

CCN1C[C@@]2(COC)C3[C@@H](OC)[C@H]4[C@@H]1[C@]3(C(OC)C[C@H]2O)C1C[C@@]2(O)[C@H](OC(=O)c3ccccc3)C1[C@]4(OC(C)=O)[C@@H](O)[C@@H]2OC (stereo partly drawn)
inactive: locus YAL021C, strain ccr4, stronger effect = lower value 1.03 | locus YAL026C, strain drs2, stronger effect = lower value 1.02 | locus YAL030W, strain snc1, stronger effect = lower value 1 | locus YBL061C, strain skt5, stronger effect = lower value 1 | locus YBR009C, strain hhf1, stronger effect = lower value 1.06 | locus YBR021W, strain FUR4, stronger effect = lower value 0.985 | locus YBR023C, strain chs3, stronger effect = lower value 1.01 | locus YBR171W, strain sec66, stronger effect = lower value 1.01 | locus YBR229C, strain ROT2, stronger effect = lower value 1.02 | locus YBR231C, strain swc5, stronger effect = lower value 0.995 | locus YBR279W, strain paf1, stronger effect = lower value 1.02 | locus YCL011C, strain gbp2, stronger effect = lower value 1.02 | locus YCL016C, strain dcc1, stronger effect = lower value 0.999 | locus YCL029C, strain bik1, stronger effect = lower value 1.03 | locus YCL061C, strain MRC1, stronger effect = lower value 1 | locus YCL069W, strain vba3, stronger effect = lower value 1 | locus YCR088W, strain abp1, stronger effect = lower value 1 | locus YDL005C, strain med2, stronger effect = lower value 1.01 | locus YDL035C, strain GPR1, stronger effect = lower value 1.03 | locus YDL040C, strain nat1, stronger effect = lower value 1 | locus YDL074C, strain BRE1, stronger effect = lower value 1.03 | locus YDL101C, strain DUN1, stronger effect = lower value 1.02 | locus YDL185W, strain tfp1, stronger effect = lower value 1.04 | locus YDL192W, strain arf1, stronger effect = lower value 1.03 | locus YDR001C, strain nth1, stronger effect = lower value 1.01 | locus YDR069C, strain doa4, stronger effect = lower value 0.985 | locus YDR101C, strain arx1, stronger effect = lower value 1.03 | locus YDR137W, strain rgp1, stronger effect = lower value 1.02 | locus YDR150W, strain NUM1, stronger effect = lower value 1.02 | locus YDR159W, strain sac3, stronger effect = lower value 0.978 | locus YDR162C, strain NBP2, stronger effect = lower value 1.05 | locus YDR195W, strain ref2 0.97 | locus YDR297W, strain sur2, stronger effect = lower value 1.04 | locus YDR318W, strain mcm21, stronger effect = lower value 1.03 | locus YDR334W, strain swr1, stronger effect = lower value 1.02 | locus YDR335W, strain msn5, stronger effect = lower value 1.01 | locus YDR388W, stronger effect = lower value 1.03 | locus YDR392W, strain spt3, stronger effect = lower value 0.907 | locus YDR502C, strain sam2, stronger effect = lower value 1.03 | locus YEL003W, strain gim4, stronger effect = lower value 1.02 | locus YEL037C, strain rad23, stronger effect = lower value 1.01 | locus YEL061C, strain CIN8 (second series), stronger effect = lower value 1.01 | locus YEL061C, strain CIN8, stronger effect = lower value 1.02 | locus YER015W, strain faa2, stronger effect = lower value 1.01 | locus YER016W, strain bim1, stronger effect = lower value 1 | locus YER110C, stronger effect = lower value 1.04 | locus YER111C, strain swi4, stronger effect = lower value 1.01 | locus YER155C, strain BEM2 (second series), stronger effect = lower value 0.973 | locus YER155C, strain BEM2, stronger effect = lower value 1 | locus YER167W, strain BCK2, stronger effect = lower value 1.03 | locus YFR010W, strain ubp6, stronger effect = lower value 1.01 | locus YGL078C, strain dbp3, stronger effect = lower value 1.03 | locus YGL086W, strain mad1, stronger effect = lower value 1.02 | locus YGL167C, strain pmr1, stronger effect = lower value 0.998 | locus YGL173C, strain kem1, stronger effect = lower value 1.02 | locus YGL227W, strain vid30, stronger effect = lower value 1.01 | locus YGL240W, strain doc1, stronger effect = lower value 0.987 | locus YGL248W, strain PDE1, stronger effect = lower value 1.02 | locus YGL253W, strain hxk2, stronger effect = lower value 1.01 | locus YGR135W, strain pre9, stronger effect = lower value 1.03 | locus YGR252W, strain gcn5, stronger effect = lower value 1.01 | locus YHR013C, strain ard1, stronger effect = lower value 0.995 | locus YHR027C, strain rpn1, stronger effect = lower value 1.01 | locus YHR030C, strain SLT2, stronger effect = lower value 1.02 and 0.957 | locus YHR079C, strain IRE1 (second series), stronger effect = lower value 1.03 | locus YHR079C, strain IRE1, stronger effect = lower value 0.967 | locus YHR094C, strain hxt1, stronger effect = lower value 1.03 | locus YHR129C, strain ARP1, stronger effect = lower value 1.02 | locus YHR142W, strain chs7, stronger effect = lower value 1.03 | locus YHR200W, strain rpn10, stronger effect = lower value 1.04 | locus YIL066C, strain RNR3, stronger effect = lower value 1.04 | locus YIL073C, strain SPO22, stronger effect = lower value 1.13 | locus YIL125W, strain kgd1, stronger effect = lower value 1.03 | locus YIR030C, strain dcg1, stronger effect = lower value 1.03 | locus YJL092W, strain hpr5, stronger effect = lower value 1 | locus YJL095W, strain BCK1 (second series), stronger effect = lower value 1.02 | locus YJL095W, strain BCK1, stronger effect = lower value 1.04 and 1 | locus YJL115W, strain asf1, stronger effect = lower value 1.01 | locus YJL129C, strain trk1, stronger effect = lower value 1.01 | locus YJL134W, strain LCB3, stronger effect = lower value 1.01 | locus YJL154C, strain vps35, stronger effect = lower value 1 | locus YJL164C, strain tpk1, stronger effect = lower value 1.02 | locus YJL166W, strain qcr8, stronger effect = lower value 0.989 | locus YJL168C, strain set2, stronger effect = lower value 1.03 | locus YJL187C, strain SWE1 (second series), stronger effect = lower value 1.04 | locus YJL187C, strain SWE1, stronger effect = lower value 1.03 | locus YJR043C, strain POL32, stronger effect = lower value 1.03 | locus YJR066W, strain TOR1, stronger effect = lower value 0.975 | locus YKL009W, strain mrt4, stronger effect = lower value 1.05 | locus YKL068W, stronger effect = lower value 1.05 | locus YKL085W, strain MDH1 (second series), stronger effect = lower value 1.03 | locus YKL085W, strain MDH1, stronger effect = lower value 1.03 | locus YKL160W, strain elf1, stronger effect = lower value 0.963 | locus YKR001C, strain vps1, stronger effect = lower value 1.01 | locus YKR026C, strain gcn3, stronger effect = lower value 1.01 | locus YKR091W, strain srl3, stronger effect = lower value 1.01 | locus YLL001W, strain dnm1, stronger effect = lower value 0.992 | locus YLL026W, stronger effect = lower value 1 | locus YLL041C, strain sdh2, stronger effect = lower value 1.01 | locus YLR027C, strain aat2, stronger effect = lower value 1 | locus YLR039C, strain RIC1, stronger effect = lower value 1.09 | locus YLR058C, strain SHM2, stronger effect = lower value 1.03 | locus YLR102C, strain apc9, stronger effect = lower value 1.03 | locus YLR113W, strain HOG1, stronger effect = lower value 0.94 | locus YLR221C, strain rsa3, stronger effect = lower value 0.999 | locus YLR258W, strain gsy2, stronger effect = lower value 1.01 | locus YLR262C, strain YPT6 (second series), stronger effect = lower value 0.994 | locus YLR262C, strain YPT6, stronger effect = lower value 1.13 | locus YLR268W, strain sec22, stronger effect = lower value 1.02 | locus YLR320W, strain mms22, stronger effect = lower value 0.991 | locus YLR330W, strain CHS5, stronger effect = lower value 1.02 | locus YLR342W, strain FKS1 (second series), stronger effect = lower value 1.02 | locus YLR342W, strain FKS1, stronger effect = lower value 1.01 | locus YLR357W, strain rsc2, stronger effect = lower value 1.01 | locus YLR370C, strain arc18, stronger effect = lower value 1.02 | locus YLR371W, strain rom2, stronger effect = lower value 1.02 | locus YLR384C, strain iki3, stronger effect = lower value 1.01 | locus YLR418C, strain cdc73, stronger effect = lower value 1.04 | locus YML016C, strain PPZ1, stronger effect = lower value 1.02 | locus YML032C, strain rad52, stronger effect = lower value 1.02 | locus YML120C, strain ndi1, stronger effect = lower value 1.01 | locus YML124C, strain tub3, stronger effect = lower value 1.04 | locus YMR058W, strain fet3, stronger effect = lower value 1.01 | locus YMR078C, strain ctf18, stronger effect = lower value 1.06 | locus YMR125W, strain sto1, stronger effect = lower value 0.973 | locus YMR129W, stronger effect = lower value 1.01 | locus YMR205C, strain PFK2, stronger effect = lower value 0.966 | locus YMR223W, strain ubp8, stronger effect = lower value 1.02 | locus YMR231W, strain pep5, stronger effect = lower value 1.01 | locus YMR307W, strain GAS1, stronger effect = lower value 1.01 | locus YNL067W, strain RPL9B, stronger effect = lower value 1.04 | locus YNL071W, strain lat1, stronger effect = lower value 1 | locus YNL128W, strain TEP1, stronger effect = lower value 1.02 | locus YNL183C, strain NPR1, stronger effect = lower value 0.937 | locus YNL209W, strain ssb2, stronger effect = lower value 1.01 | locus YNL233W, strain BNI4, stronger effect = lower value 1.03 | locus YNL248C, strain rpa49, stronger effect = lower value 0.953 | locus YNL250W, strain rad50, stronger effect = lower value 1.04 | locus YNL271C, strain bni1, stronger effect = lower value 1.04 | locus YNL298W, strain CLA4, stronger effect = lower value 1.05 | locus YNL307C, strain MCK1, stronger effect = lower value 1.05 | locus YNL322C, strain KRE1 (second series), stronger effect = lower value 0.998 | locus YNR049C, strain mso1, stronger effect = lower value 1.01 | locus YNR052C, strain pop2, stronger effect = lower value 1.02 | locus YOL012C, strain htz1 1.37 | locus YOL147C, strain pex11, stronger effect = lower value 1.02 | locus YOR001W, strain rrp6, stronger effect = lower value 1 | locus YOR061W, strain CKA2, stronger effect = lower value 1.02 | locus YOR069W, strain VPS5, stronger effect = lower value 1.01 | locus YOR070C, strain gyp1, stronger effect = lower value 1.01 | locus YOR080W, strain dia2, stronger effect = lower value 0.998 | locus YOR083W, strain WHI5, stronger effect = lower value 0.968 | locus YOR106W, strain vam3, stronger effect = lower value 0.988 | locus YOR136W, strain idh2, stronger effect = lower value 1.04 | locus YOR144C, strain elg1, stronger effect = lower value 1.01 | locus YOR184W, strain ser1, stronger effect = lower value 1.02 | locus YOR231W, strain MKK1, stronger effect = lower value 0.966 | locus YOR265W, strain rbl2, stronger effect = lower value 0.999 | locus YOR270C, strain vph1, stronger effect = lower value 0.981 | locus YOR290C, strain snf2, stronger effect = lower value 1 | locus YOR316C, strain cot1, stronger effect = lower value 1.04 | locus YPL051W, strain arl3, stronger effect = lower value 0.988 | locus YPL055C, strain LGE1, stronger effect = lower value 1.05 | locus YPL078C, strain atp4, stronger effect = lower value 0.958 | locus YPL106C, strain sse1, stronger effect = lower value 1 | locus YPL240C, strain hsp82, stronger effect = lower value 1.01 | locus YPL241C, strain CIN2, stronger effect = lower value 1.02 | locus YPL256C, strain CLN2, stronger effect = lower value 0.986 | locus YPR119W, strain clb2, stronger effect = lower value 1.03 | locus YPR141C, strain kar3, stronger effect = lower value 1.03 | locus YPR163C, strain tif3, stronger effect = lower value 1.01 | locus YPR167C, strain met16, stronger effect = lower value 1.04 | strain wtn01, stronger effect = lower value 1.03
